Inconclusive results are not listed. Calls of active or inactive are those of the source. Calls come from the whole dose curve; as a rule, active = well fitted curve in the direction sought with a large enough effect in the signal ratio in the repeat runs (not every such curve was filed as active); inconclusive = weak or mixed curves, or a change in a side signal; inactive = no such curve, though single readings can be large or run the other way; the % refers to the signal ratio.
Assay: qHTS assay to identify small molecule agonists of the NFkB signaling pathway (AID 1159509)
Details: NFkB-bla ME-180 cells, beta-lactamase FRET ratio, 5 h; series mostly up to 61 µM
From the text: National Center for Advancing Translational Sciences [NCATS]
NIH Chemical Genomics Center [NCGC]
U.S. Environmental Protection Agency [EPA]
National Institutes of Environmental Health Sciences [NIEHS]
National Toxicology Program [NTP]
U.S. Food and Drug Administration [FDA]
Transcription factors and their stimulated target gene expression play pivotal roles across many cellular processes including responses to environmental stimuli. Proper regulation of associated pathways is critical to maintain cell health and function. Constitutive activation of transcription factor pathways has been implicated in tumors as it may block cellular functions such as apoptosis and lead to invasion and metastasis. One important transcription factor that stimulates gene expression in response to cytokines, UV radiation, and other stimuli is nuclear factor-kappa B (NFkB). To measure activation of the NFkB pathway, the CellSensor NFkB-bla ME-180 cell line (Life Technologies, Carlsbad, CA) that stably expresses beta-lactamase reporter gene under the regulation of a NF-kB response element was used. This assay allows measurement of the NFkB pathway activity induced by compounds in a ME-180 cell line. This system quantitates NF-kB activity using a FRET-based assay system where beta-lactamase expression disrupts FRET, allowing for fluorescent measurement of activity. This cell line has been used to screen the Tox21 10K compound library and to identify compounds that induce the NFkB pathway activity.
Tox21 Assay Protocol Summary:
NFkB-bla ME-180 cells were dispensed at 2,000 cells/6 uL of assay medium per well into black wall/clear-bottom 1536-well plates using a Multidrop Combi (ThermoFisher Scientific, Waltham, MA) dispenser. After the assay plates were incubated at 37 C and 5% CO2 for an overnight, 23 nL of compounds dissolved in DMSO, positive controls or DMSO only was transferred to the assay plate by a Pintool station (Kalypsys, San Diego, CA). The assay plates were incubated at 37 C and 5% CO2 for 5 hr. One uL of LiveBLAzer B/G FRET substrate (Life Technologies) was added using a Flying Reagent Dispenser (Aurora Discovery, San Diego, CA) and the plates were incubated at room temperature for 1.5 hr. Fluorescence intensity (405 nm excitation, 460 nm and 530 nm emissions) was measured using an Envision plate reader (PerkinElmer, Shelton, CT).

SMILES	outcome
CN(C)c1ccc(O)c2c1C[C@H]1C[C@H]3[C@H](N(C)C)C(=O)C(C(N)=O)=C(O)[C@@]3(O)C(=O)C1=C2O	inactive
O=C(O)Cn1c(=O)n(Cc2ccc(Br)cc2F)c(=O)c2ccc(Cl)cc21	inactive
COCCCN	inactive
CCCCCC(=O)O	inactive
CC(=O)OC1CC(C)OC(C)O1 (stereo not given)	inactive
NCCNCCN	inactive
O=C(O)c1ccccc1C(=O)O	inactive
COc1ccccc1OCC(O)CO (stereo not given)	inactive
O=C1CCCC1	inactive
C[Si]1(C)O[Si](C)(C)O[Si](C)(C)O[Si](C)(C)O1	inactive
CCCCCCCCCCCCCCCC(=O)OC(C)C	inactive
CCO[Si](CCC#N)(OCC)OCC	inactive
CCNc1cccc(C)c1	inactive
CCCOC(=O)c1ccccc1	inactive
O=C(O)c1ccc(C(=O)O)c(C(=O)O)c1	inactive
CCNC(=S)NCC	inactive
CN(C)c1ccc(Cc2ccc(N(C)C)cc2)cc1	inactive
O=c1[nH]cnc2[nH]ncc12	inactive
CCO[Si](CCCN)(OCC)OCC	inactive
Brc1ccc(Br)c(Br)c1	inactive

SMILES	outcome
CCCCCCCCCCN	inactive
NC(=S)NNC(N)=S	inactive
N#Cc1ccccc1	inactive
COc1ccc(CCC(C)=O)cc1	inactive
COCCOC(=O)c1ccccc1C(=O)OCCOC	inactive
CNC(=O)Oc1ccc2c(c1)[C@]1(C)CCN(C)[C@@H]1N2C	inactive
Cc1ccc([N+](=O)[O-])cc1S(=O)(=O)O	inactive
CCOCC(=O)O	inactive
CCOC(=O)n1ccn(C)c1=S	inactive
Cc1ccc(S(=O)(=O)N=C=O)cc1	inactive
CC1(C)OC[C@@H]2O[C@@]3(C(=O)O)OC(C)(C)O[C@H]3[C@@H]2O1	inactive
Cc1ccc2ncccc2c1	inactive
O=C(O)c1ccc(S(=O)(=O)N(Cl)Cl)cc1	inactive
CC(C)CC(C)O (stereo not given)	inactive
CC(C)(C#N)c1cc(Cn2cncn2)cc(C(C)(C)C#N)c1	inactive
COC(=O)CCCC(=O)OC	inactive
CC(=O)OCc1ccccc1	inactive
O=S(=O)(O)c1ccccc1	inactive
C=CC[N+](C)(C)CC=C	inactive
CC(C)CCCCCCCOC(=O)CCCCC(=O)OCCCCCCCC(C)C	inactive
